Reference: PubChem BioAssay AID485313 (National Center for Advancing Translational Sciences (NCATS), 2010)
Among all 320,000 compounds or so, about 7,600 (2.4%) were called active. Not shown: some 3% with an inconclusive outcome. Only a selection was taken, and actives are over-represented in it overall. A number with no mark means an inactive call. Calls come from the whole dose curve; as a rule, active = well fitted activation curve with a large enough effect; inconclusive = small, poorly fitted or top-dose-only effect; inactive = no such curve, though single readings can be large or run the other way.

Test: qHTS Assay for NPC1 Promoter Activators; note: nearly all actives have a fitted effect of over 60% in size;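 for activation: reporter is driven by a mutant NPC1 promoter; % of control where 0% means no effect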
Settings: Huh7 NPC1 promoter luciferase reporter, 24 h; series mostly up to 9.22 µM; activation: at the top concentration
Method in brief: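 Compounds in DMSO were transferred onto Huh7 NPC1-luciferase reporter cells pre-incubated 2 h; after 24 h at 37 °C, Amplite reagent was dispensed and luminescence recorded 10 min later.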
Potency is the fitted concentration of half-maximal effect.

| SMILES | activation | Potency |
| --- | --- | --- |
| Cc1ccc(NC(=O)CCC(=O)N2CCC(c3ccccc3)=N2)cc1S(=O)(=O)N1CCCCC1 | -1.45% |  |
| O=C(C1CC(=O)N(C2CCCC2)C1)N1CCN(c2cccc(C(F)(F)F)c2)CC1 (stereo unspecified) | -3.05% |  |
| Cc1cc(NC(=O)c2ccc(F)cc2)ccc1NC(=O)c1ccco1 | 8.51% |  |
| CC1CN(C(=S)SCC(=O)c2ccccc2)CC(C)O1 (stereo unspecified) | 0.428% |  |
| Cc1cccc(/C(N)=N/OC(=O)c2ccccc2Cl)c1 |  | 0.0891 µM (active) |
| Cc1ccccc1NC(=O)Cc1nc(COC(=O)c2cccnc2Cl)cs1 | -1.43% |  |
| CC(NCC(=O)Nc1ccccc1C(=O)NC1CC1)c1ccccc1Cl (stereo unspecified) | -0.509% |  |
| COc1ccccc1C(=O)NCCC(=O)N(C)Cc1cccnc1 | -1.29% |  |
| COc1ccccc1-c1oc2ccccc2c1C#CCCCCO | -1.8% |  |
| COc1cc(OC)c(N2CC(C(=O)Nc3cc(Cl)ccc3N3CCOCC3)CC2=O)cc1Cl (stereo unspecified) | -16.2% |  |
| CCn1ccnc1CN(C)C(=O)c1cc(COc2ccc(-n3cncn3)cc2)on1 | 3.54% |  |
| O=S(=O)(Nc1ccc(-n2cnnn2)cc1)c1ccc(Cl)cc1 | -2.86% |  |
| CC(C)CNS(=O)(=O)c1ccc(C(=O)Nc2ccc3c(c2)OCO3)cc1 | -9.44% |  |
| O=[N+]([O-])c1cccc(/C=N/Nc2ncc(Br)cn2)c1 |  | 2.82 µM (active) |
| CSc1ccccc1C(=O)OCC(=O)N1CCN(C(C)=O)CC1 | -1.56% |  |
| CCCN(CC1CC1)C(=S)NC(=O)c1ccccc1Br | -0.97% |  |
| Cc1nn(Cc2ccccc2)c(C)c1C(=O)N1CCN(CC(=O)Nc2ccccc2Cl)CC1 | 0.571% |  |
| COc1ccc2nc(NC3=NCN(CC4CCCO4)CN3)nc(C)c2c1 (stereo unspecified) | 0.784% |  |
| CCOc1ccc(C(=O)NC2CCN(CC(=O)NCc3cccs3)CC2)cc1 | 1.67% |  |
| COc1ccc(C(=O)Cc2cnn(-c3ccccc3)c2)c(O)c1 |  | 2.51 µM (active) |
| O=C(NCc1cccnc1)C(=O)Nc1nc(-c2ccccc2)cs1 | 26.3% |  |
| Cc1cccc(-n2ncc(Cl)c(Cl)c2=O)c1 | -43.6% |  |
| O=C(C1CCC1)N1CCN(S(=O)(=O)c2ccc([N+](=O)[O-])cc2)CC1 | -0.512% |  |
| Cc1ccc(C(=O)CSc2nc3ccccc3c(=O)n2N)o1 |  | 3.98 µM (active) |

| SMILES | activation | Potency |
| --- | --- | --- |
| CCCOC1CCCN(C(=O)c2cc(COc3cncc(Cl)c3)on2)C1 (stereo unspecified) |  | 3.98 µM (active) |
| Cc1ccc(NC(=O)Cn2c(C)csc2=O)cc1 | 13.8% |  |
| COc1ccc(-c2nnc(SC(C)C(=O)NC3CC3)o2)cc1 (stereo unspecified) | -0.432% |  |
| COc1cc(C(=O)Nc2ncccc2C)ccc1OCC(=O)N1CCOCC1 | -2.59% |  |
| COc1ccc(NS(=O)(=O)c2cc(C(=O)Nc3ccccc3C(=O)O)ccc2C)cc1 | -35.8% |  |
| CC(=O)Nc1ccc(SC[C@H](Cc2ccccc2)N2CC[C@@H](C)CCC2=O)cc1 | -0.0057% |  |
| CC(=O)c1cccc(NC(=O)C2COc3ccccc3O2)c1 (stereo unspecified) | 17.1% |  |
| Cn1nc(-c2ccccc2)c2cc([N+](=O)[O-])ccc21 | 3.87% |  |
| Cc1ccc(C)c(C(=O)COC(=O)Cn2[nH]c(=O)c3ccccc3c2=O)c1 | 0.0714% |  |
| O=C(CSCc1ccccc1)N1CCc2ccccc21 |  | 2.24 µM (active) |
| O=C(O)CSc1ccc(S(=O)(=O)N2CCCC2)cn1 | -3.11% |  |
| COC(=O)C1=CO[C@@H](O[C@@H]2O[C@H](CO)[C@@H](O)[C@H](O)[C@H]2O)C2C1C[C@H](O)[C@@H]2C (stereo partly specified) | -0.388% |  |
| O=C(Nc1ccc(NC(=O)c2cccs2)cc1)c1ccc2ccccc2c1 | 0.298% |  |
| Cc1ccc(S(=O)(=O)N2CCCCC2)cc1NC(=O)[C@@H]1CCCN1C(=O)c1cccs1 | 0.681% |  |
| COC(=O)c1ccc(NCC(=O)N2CCCCCC2)cc1 | 27.8% |  |
| COc1ccc(-c2cc(C(F)(F)F)nc(NCc3cccnc3)n2)cc1 | 1.94% |  |
| O=C(NCc1cccnc1)c1nc(-c2cccs2)no1 | 10% |  |
| O=[N+]([O-])c1ccc2nc(-c3ccccn3)[nH]c2c1 |  | 1.58 µM (active) |
| Cc1cccc(NC(=O)CN2CCN(C(=O)C3CCN(C(=O)/C=C/c4ccccc4)CC3)CC2)c1C | 11.6% |  |
| COc1ccc(C(=O)N/N=c2\oc3ccccc3cc2C(N)=O)cc1 | 3.62% |  |
| COc1ccc(OCc2cc(C(=O)N3CCCC3)no2)c2ccccc12 |  | 3.16 µM (active) |
| O=C(C1Cc2ccccc2CN1C(=O)c1ccco1)N1CCN(c2ccccc2)CC1 (stereo unspecified) | -0.773% |  |
| COc1ccc(C(=O)NCCSc2ccccc2C)cc1 |  | 1.26 µM (active) |
| Cc1ccc(S(=O)(=O)Nc2nc(CN3CCOCC3)nc3sc(C)c(C)c23)cc1 | -3.18% |  |

| SMILES | activation | Potency |
| --- | --- | --- |
| CCC(CC)c1nnc(NC(=O)/C=C/c2ccco2)s1 | 22.7% |  |
| CC(=O)C1(C)N(O)C(C)(C)C(c2cccs2)=[N+]1[O-] (stereo unspecified) |  | 0.1 µM (active) |
| Cc1ccc(S(=O)(=O)N(CC(=O)Nc2cccc([N+](=O)[O-])c2)Cc2ccc(Cl)cc2)cc1 | -0.0248% |  |
| O=C(Nc1cccnc1Cl)c1cc(-c2cccc(Cl)c2)on1 | -0.809% |  |
| O=C(Nc1cccnc1)c1cc(Cl)ccc1Cl | -6.95% |  |
| O=C(/C=C/c1ccc(Cl)cc1)Nc1ccc(S(=O)(=O)Nc2ncccn2)cc1 | 0.261% |  |
| Cc1ncc(CC(=O)n2cc(C(=O)c3cc(Cl)ccc3O)cn2)s1 | 1.35% |  |
| CCOC(=O)N1CCN(S(=O)(=O)c2ccc3c(c2)C(C)C(=O)N3)CC1 (stereo unspecified) | 1.11% |  |
| COc1ccc(NC(=S)N2CCc3cc(OC)c(OC)cc3C2)cc1 | -3.04% |  |
| CCCc1nc2ccccc2c(=O)n1NC(=O)c1c(O)c2ccccc2[nH]c1=O | -0.169% |  |
| Cc1onc(-c2ccccc2)c1C(=O)N1CCN(S(=O)(=O)c2ccccc2C(F)(F)F)CC1 | -1.13% |  |
| Cc1nn(Cc2ccccc2)c(C)c1CNC(=O)c1ccc(F)c(S(=O)(=O)N2CCOCC2)c1 | -9.84% |  |
| O=C(O)Cc1sc(-c2ccccc2)nc1-c1cccs1 | 0.359% |  |
| Cc1cccc(NC(=O)Nc2ccc3c(c2)OCO3)n1 |  | 1.78 µM (active) |
| O=C(NCc1ccccc1CN1CCCC1)C1CCN(S(=O)(=O)c2ccc(Cl)cc2)CC1 | -1.28% |  |
| O=C(Nc1cccc([N+](=O)[O-])c1)c1ccc2c(c1)OCO2 | 23.5% |  |
| O=C(c1cc(-c2cccs2)on1)N1CCCCC1 |  | 1 µM (active) |
| c1ccc(Nc2nc(-c3ccncc3)cs2)nc1 |  | 2.24 µM (active) |
| Cc1noc(C)c1/C=N/Nc1ccc2ccccc2n1 |  | 2.82 µM (active) |
| Cc1nc(/N=C(\N)NC(=O)NC2CCCCC2)nc2ccccc12 | -17.1% |  |
| CCC(=O)Nc1ccc(C(=O)Nc2cccc(OC)c2)cc1 | 27.4% |  |
| Nc1ccn(CC(=O)N2CCN(c3ccccn3)CC2)c(=O)n1 | 15.2% |  |
| COc1ccc(C2(C)ON(c3ccccc3C(F)(F)F)C2=O)cc1 (stereo unspecified) | -6.62% |  |
